In PubChem BioAssay AID1053125 (Broad Institute, 2014):
Measured potencies and affinities stand elsewhere. Calls of active or inactive are those of the source.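 The calls were made as follows: active = viability loss whose fitted half-maximal concentration is at most twice the top valid tested dose; inconclusive = flat curve with 30 to 70% loss, or poor fit; inactive = the rest.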

Experiment: HepG2 cell cytotoxicity, dose response, cytotoxicity control, ATP luminescence, cherry-pick, set 6 (AID 1053125);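 also: negative values mean loss of viability signal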
Conditions: HepG2 viability, ATP luminescence (CellTiter-Glo), 72 h; series mostly up to 26 µM
With COc1ccccc1C(=O)c1cc2ccc(O)cc2oc1=O the outcome was “inactive”.
With COc1ccc(Br)c(Cn2c(C)c(C(=O)NCc3ccc4c(c3)OCCO4)sc2=O)c1 the outcome was “inactive”.
With CCNc1nc2nc3ccc(C)cn3c(=O)c2cc1C(=O)NCC1CCCO1 (stereo not drawn) the outcome was “inactive”.
For Cc1cccn2c(=O)c3cc(C(=O)NCC4CCCO4)c(=N)n(CC4CCCO4)c3nc12 (stereo not drawn), the outcome was “inactive”.
For CC(C)CCN1C(=O)c2cccc3c(N)ccc(c23)C1=O, the outcome was “inactive”.
With COc1ccc(C2C3=C(CCCC3=O)N(CC(=O)O)C3=C2C(=O)CCC3)cc1 the outcome was “inactive”.
For CCOC(=O)c1cc2c(=O)n3ccccc3nc2n(CCCOC)c1=NC(=O)c1ccncc1, the outcome was “inactive”.
For O=C(O)c1ccc(N/N=C/c2ccc(-c3ccccc3Cl)o2)cc1, the outcome was “inactive”.
In the case of COc1cc(C(c2c(C(=O)O)[nH]c3ccccc23)c2c(C(=O)O)[nH]c3ccccc23)ccc1OCc1ccccc1, the outcome is reported as “inactive”.
With O=C(/C=C/c1ccccc1)C1=C(O)C(=O)N(CCO)C1c1ccc2c(c1)OCO2 (stereo not drawn) the outcome was “inactive”.
For CC1CCN(C(=O)COc2cccc3c2CCN(Cc2ccccc2)C3=O)CC1, the outcome was “inactive”.
For COc1ccc(CCNC(=O)c2cc(S(=O)(=O)N3CCCCC3)c[nH]2)cc1OC, the outcome was “inactive”.
With COc1ccccc1NS(=O)(=O)c1cc(NC(=O)CCNC(C)=O)ccc1C the outcome was “inactive”.
In the case of COc1cc(C2C3=C(CC(C)(C)CC3=O)N(C)C3=C2C(=O)CC(C)(C)C3)cc(Br)c1O, the outcome is reported as “inactive”.
In the case of COc1ccc(C2CC(c3cccs3)=NN2c2nc(C)c(C(C)=O)s2)cc1OC (stereo not drawn), the outcome is reported as “inactive”.
In the case of Cc1ccc(-n2nnnc2CNC(=O)C(=O)c2c[nH]c3ccccc23)cc1C, the outcome is reported as “inactive”.
With COc1ccc(C2C(C#N)=C(N)Oc3cc(O)ccc32)cc1Cl (stereo not drawn) the outcome was “inactive”.
In the case of O=C(O)c1cccc(NC(=O)c2cn(-c3ccccc3)nc2-c2cccc(Br)c2)c1, the outcome is reported as “inactive”.
